Reference: the supplement of paper PMC3334620
In all, about 33,000 sequences were measured (“E-score (-0.5 to 0.5)”: median about -0.0059, highest 2% from about 0.26 on). The sample holds the highest values, similar sequences and a random draw of the others, so the mix is not that of the screen.

Molecular target: T1, Cin5 (UniProt P40917)
T1 sequence: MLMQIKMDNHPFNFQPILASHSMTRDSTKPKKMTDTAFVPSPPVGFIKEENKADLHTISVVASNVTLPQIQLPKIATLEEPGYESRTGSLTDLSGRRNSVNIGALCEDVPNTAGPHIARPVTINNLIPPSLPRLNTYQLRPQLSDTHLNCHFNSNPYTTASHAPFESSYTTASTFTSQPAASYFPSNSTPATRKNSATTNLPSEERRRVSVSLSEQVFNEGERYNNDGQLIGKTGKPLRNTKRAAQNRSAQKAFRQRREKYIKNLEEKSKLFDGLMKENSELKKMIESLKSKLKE
Experiment: PBM E-score (8-mer binding enrichment) (E-score (-0.5 to 0.5)); higher = stronger / more preferred TF binding
Conditions: protein concentration: 100 nM; construct: GST-full length
Procedure, shortened: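 Masliner-normalised scans of fluorescent anti-GST signal were the basis for scoring. That signal came from GST-tagged yeast transcription factors applied at about 100-200 nM to double-stranded universal all-10-mer Agilent arrays on fresh or once-stripped slides. Each ungapped eight-base word, pooled with its reverse complement, received an E-score from the Universal PBM Analysis Suite.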

Sequence	PBM E-score
ATTCTTCG	0.138
CAGACGAA	0.286
CATAGTAA	0.279
GATCGTAA	0.116
TGCTTACA	0.305
CTGTGACC	0.0399
AACGCGAG	0.0992
AATGCATG	0.183
AAATTACG	0.171
AAGTATTA	0.0531
GAATCTGA	-0.0334
GTCAGCCA	0.07
GTACAGCA	-0.134
GTCTATTA	0.0891
ACAATACT	0.237
ATTGAGTC	0.103
ACAACCAT	0.306
AGATCTGA	0.0167
GTTCGTAA	0.153
ACCGCGCA	0.151
CGACTTGA	-0.0696
ATAAGCAC	0.175
ACCTAATA	0.246
ACTTCTTG	-0.0532
ATTCATTG	0.116
CATAAGCC	0.245

Sequence	PBM E-score
ACAATAAC	0.143
AGGCCAAC	-0.251
GCAGCAAC	-0.0419
GATATTGA	0.0812
CAGCTCCC	-0.305
AAATGTAC	0.19
GGACATCA	0.0421
CACACACG	-0.0573
AATATAGT	0.315
GTGTTGTA	0.0125
ATTACTAG	0.105
ATTACGGA	0.322
CTTATGTA	0.361
TATAAATA	0.283
GCATAGCA	-0.0462
CTGGGTTA	-0.0908
ATACTACC	-0.0132
ATTAATGG	0.156
AAGTAATG	0.184
GATATTAC	0.315
CAGCTTGC	-0.0574
CGACATCA	0.137
AAGATATG	0.268
AAATTACC	0.123
CGGGCTAA	-0.184
ACCAATAC	0.104

Sequence	PBM E-score
AAGAGCCG	-0.187
ATGTAAGC	0.431
ACCTATAC	0.0459
AAATGAGA	0.128
ATGGACGC	-0.0507
GATTACTA	0.387
CCCACAGC	-0.192
ATATTACC	0.317
ACGGCAAA	0.0612
CATAAAGA	0.104
ACTAATCG	0.355
ACAATATA	0.269
ATACCTAT	0.176
GCACCTAA	-0.0501
AAATGTAA	0.14
ACACACCG	-0.137
AGCAAGGC	-0.0671
ATGACTTA	0.149
CTAATCTA	0.00395
AAATGATC	0.00639
CGGTTCTC	-0.217
TACGTATA	0.167
ACGTCAGC	0.394
GTTGAGTA	0.0846
AGCGTAAT	0.13
TTCTCCAA	-0.0656

Sequence	PBM E-score
ATAGATTG	0.224
ACTTGTAC	0.00779
CATGTAAG	0.13
AATTTCCG	0.18
CTCTACAC	-0.0485
TAAATGAA	0.129
ATAAATTA	0.349
ATTTCCCG	0.258
CTACAAAA	0.111
GCCTCAAA	0.0112
CTAGTGAC	-0.0966
CATGGCGA	-0.0534
AACTTGCG	-0.0652
ATACTACA	0.285
GGTGATTA	0.213
ATCACATA	0.291
ATAATCGG	0.291
TTAATAAA	0.287
ATGTATTC	0.104
ACTTCTAT	0.0803
CACCAGTG	-0.0701
CAGCGCAA	0.0372
CCCATATA	0.178
AACCGTGA	-0.0786
CACGAAGA	0.132
CGGAGGAG	-0.182

Sequence	PBM E-score
ATTAATGC	0.19
TAATTATA	0.351
AATGGCTC	0.0552
ACTCTTGC	-0.108
AGGAGAGC	-0.394
CTCGACCC	-0.157
AATGCGGT	-0.0647
ATTACATA	0.355
CATCTCAC	0.0306
GGCTGCAC	-0.148
CACAACTA	0.211
CGACTGGA	-0.167
ACTGTAAG	0.143
GTAATTAC	0.175
CATCGTAA	0.0929
AATTCACG	-0.0153
CATTTATC	0.0882
AAAAGACT	-0.205
TTCCTAAA	-0.157
AGAACTTC	-0.217
ACATTCAC	0.093
ATAGTAAT	0.358
CTTTATTA	0.0651
CACTTACA	0.127
CTTACGAC	0.103
AATCTCAA	0.184

Sequence	PBM E-score
GCTGTTCC	-0.0338
AATACAAG	0.294
ACACGTAA	0.3
CGAATGAC	0.275
CATCTCAG	0.268
CTAAGCGA	0.0261
ATAATCGA	0.178
AGGTTTAT	0.251
ACAATAAA	0.162
ATATGATA	0.314
ACAGGACG	-0.133
ACATGTTA	0.126
CATTAATA	0.187
TAATATTA	0.368
AGGAATCA	0.172
ATAATCAA	0.227
GGTAATGA	0.153
GGTGAACC	-0.108
CCGGGTCG	-0.131
ATATGATG	0.158
TATAGCCA	0.111
ATCACCTG	0.148
ACAGGCTA	-0.0671
AGGTTCTC	-0.153
CATAACAA	0.252
CTGCTTCA	-0.153

Sequence	PBM E-score
ATGTAAGA	0.274
AGTAAGTA	0.227
ATTATACG	0.257
CATGTAAA	-0.054
ACTATATA	0.309
CCATAATA	0.226
CTTGAATA	0.0347
AATAATAA	0.305
CAAATGTA	0.268
AAACTTGT	0.0442
CGGAACGC	0.0289
AAGCAAGC	0.0852
CAGGAGGA	-0.315
CATATTAA	0.275
CGACGAAG	-0.0192
CAATAATC	0.233
CGAGTAGA	-0.139
ATATAAAA	0.154
CTCTGGCC	-0.234
ACCTACTC	0.0706
CAATACTA	0.0648
AATATTGC	0.235
GTTGATTA	0.268
ACTCGTGG	-0.041
AAAGTTGC	0.0362
CTGTGATA	0.0273

Sequence	PBM E-score
ATAATTAG	0.241
TCCAGGAA	-0.0393
GAGGCGAC	-0.213
ATAGCTTA	0.154
GATTATCC	0.0776
ATCCAGAG	0.161
AGTCTTAT	0.158
AAATCATA	0.198
CTTTCGCC	-0.0892
GACTACCC	-0.127
CAATCTGC	-0.0434
AAAGAAAA	0.112
CCGTGTAC	0.102
GTTGCTTA	0.338
GCCAGCCA	-0.193
CCCAGAAG	-0.167
ACGAAGAT	0.116
AAACCGCG	0.265
AGTATAAA	0.282
ATAAATTG	0.272
CTATCGAA	0.0827
CATCAAAC	0.0949
ACTACATA	0.207
CCCCTCGA	0.0859
CTTTTGGA	-0.0744
GACATAAA	0.239

Sequence	PBM E-score
GAACGTAA	0.297
GCTTATCA	0.285
TAATGACA	0.237
TATAAAAA	0.176
GGCGGGTA	-0.194
TTAAGTAA	0.423
AGTACATC	0.0156
AGCAGCGC	-0.0185
ACGGCGTC	-0.0496
GCGTAACC	0.0286
CGCTTACC	0.15
TAGTAAAA	0.137
CTACTAAA	-0.0525
CAACCGCA	0.0315
AGCTAGGC	-0.14
AACCCCTT	-0.0504
GTTAGTCA	0.0867
AGTAAGCA	0.283
ATCAAGCA	0.114
AACAATTC	0.111
CAATATAG	0.225
AAATTAAA	0.214
TGATGTAA	0.329
CTAGCCTC	-0.159
GCGCGGCC	-0.0214
AGAAGGAC	-0.211

Sequence	PBM E-score
ATACAACG	0.174
ACGCTTAC	0.269
ATACCTAC	0.046
CAAGCACA	-0.0819
ATCCGTTC	0.0322
GTAGAATA	0.194
ATATAACA	0.284
ATAATAAC	0.206
GATATTCA	0.0685
GGTACGTA	-0.032
CAAGCTTA	0.184
CGCGCCGA	-0.124
AATAATGC	0.145
ATGATAGA	-0.0131
AAATATTA	0.315
CTGGACCA	-0.148
AGACAGAT	0.277
GAACGTAC	-0.115
GTTACAAA	0.184
CATTATAC	0.287
ACGATTAG	0.158
ACCAAACG	-0.038
ACGTATTG	0.0396
TGGTCGAA	-0.242
ACAATCGA	0.0876
GCAATGCA	-0.053

Sequence	PBM E-score
GATCCCCC	-0.426
AGTACGAG	0.0932
ACAATACC	0.278
ATGATGTG	0.145
CGATGCGC	0.0485
ATATAACG	0.273
CAAGCAGA	0.0983
ACGTATCA	0.156
ATTACCTG	0.113
GAATACCA	0.207
CGGCTTAA	0.19
GAATAACA	0.26
GTATAATA	0.253
CTAAGGCA	-0.173
ACTCATCT	0.156
AGTAATGG	0.162
CCGCCGAC	-0.119
ACGATTGC	0.153
ACTAATAT	0.234
ACCAAGAT	0.146
AGTGGTCC	-0.116
ACTATAGT	0.174
CACGCGAA	-0.0826
CAATAACA	0.193
AAACATGA	0.131
ACCGTACA	-0.108

Sequence	PBM E-score
AATCCCGA	0.26
GAGCGGCC	-0.239
CTAATCCA	0.219
ATTTGTTC	0.307
CTTTGCCC	-0.199
TAAAGATA	0.171
ATAAGGCG	0.0483
ATGTCATC	0.142
CTAGATAA	0.0277
AATAATTA	0.35
AAGAGTCA	-0.12
CGCATCTA	0.271
ATAATTAC	0.365
AACGTAAG	0.274
CCCGTTCA	-0.0227
AAATTATC	0.278
CATATATG	0.114
CGGCAGTC	0.0575
AAATAAGT	0.12
ATCGTAAC	0.0852
ACTTTGAG	-0.126
CAAGCACG	-0.0414
AATTATCA	0.251
AACGCGCG	0.276
GAGTGCGA	-0.11
ACTAAGCG	0.149

Sequence	PBM E-score
CAGCGGAA	0.0943
AATCAAAC	0.326
ATTATCAA	0.274
TATTAACA	0.195
AACCTCCG	-0.183
AACAATAA	0.257
ATGTCAGA	0.114
ACGGTGCA	-0.139
ACCGGTAC	-0.217
AGATACAT	0.171
GTATAAAA	0.26
CTTACGAA	0.26
CTCCGCCC	-0.173
CTAGGTTA	0.118
CAGTTACC	-0.0935
CGCTTTTC	-0.0646
GAGGTCCA	-0.14
AGTATATA	0.346
CTATATTA	0.325
CACGTAAC	0.0354
GACGTAAA	0.103
GAACTGGA	0.158
ATTATTAC	0.305
AACCCGAT	0.258
GTGCAAAA	-0.037
CCATTACG	0.0601

Sequence	PBM E-score
ATGCTTGA	0.133
ATCAGTGG	0.0229
ACCATTGG	0.0343
CGTGATGA	-0.0266
CATATAGG	0.0225
ATTATCAC	0.234
CTAATATA	0.0911
TAAAGGGA	-0.115
CTTCGTAA	0.0958
ATGACGTC	0.255
AGTTGAAT	0.259
CATATAAA	0.138
ATCAATTG	0.232
